Results filed as inconclusive are left out. The source made the active and inactive calls. Unless noted, calls come from the whole dose curve.
Assays:
[1] = Nuclear factor erythroid 2-related factor 2/antioxidant responsive element (Nrf2/ARE) small molecule agonists: qHTS cell viability counter screen in human keratinocytes (AID 1919968; active = well fitted curve in the direction sought with a large enough effect in the repeat runs; an effect the other way counts as inactive or inconclusive; note: nearly all actives have a fitted effect of over 55% in size)
Method in brief: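 KeratinoSens HaCaT cells, 1,500/well, preincubated 5 h, then exposed to compounds in DMSO for 23 h at 37 C/5% CO2. Viability read as CellTiter-Fluor fluorescence after 1 h, in the same wells as the ARE-luciferase read.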

[2] = Nuclear factor erythroid 2-related factor 2/antioxidant responsive element (Nrf2/ARE) small molecule agonists: luciferase reporter gene qHTS assay in human keratinocytes (AID 1919969); note: nearly all actives have a fitted effect of over 35% in size
[3] = biological target: Gonadotropin-releasing hormone receptor (Homo sapiens) (UniProt P30968); assay: Human gonadotropin-releasing hormone receptor (GnRHR) small molecule agonists, calcium flux assay in GnRHR-HEK293 cells (AID 1920063); note: nearly all actives have a fitted effect of over 35% in size
Sequence of Gonadotropin-releasing hormone receptor (Homo sapiens) (P30968 whole entry, looked up): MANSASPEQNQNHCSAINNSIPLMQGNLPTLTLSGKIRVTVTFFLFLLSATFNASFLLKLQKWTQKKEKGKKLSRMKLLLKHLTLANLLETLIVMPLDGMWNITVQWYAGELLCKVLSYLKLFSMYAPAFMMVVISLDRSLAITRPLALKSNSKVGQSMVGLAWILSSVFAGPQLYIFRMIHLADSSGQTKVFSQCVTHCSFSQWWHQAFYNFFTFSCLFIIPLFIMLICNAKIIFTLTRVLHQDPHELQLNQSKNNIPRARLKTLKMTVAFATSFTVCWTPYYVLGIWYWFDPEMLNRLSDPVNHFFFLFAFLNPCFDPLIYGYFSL
Method in brief: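 HEK293 cells stably expressing human GnRHR were dye-loaded for 1 h at 37 C. Compound was added in agonist mode and fluorescence (Ex/Em 480/540) recorded kinetically for 3 min. Fifteen concentrations, triplicates.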

[4] = biological target: KiSS-1 receptor (Homo sapiens) (UniProt Q969F8); assay: Human kisspeptin (KISS1R) small molecule agonists, calcium flux assay in KISS1R-HEK293 cells (AID 1920064; active = well fitted curve in the direction sought with a large enough effect in the repeat runs; an effect the other way counts as inactive or inconclusive)
Sequence of KiSS-1 receptor (Homo sapiens) (Q969F8 whole entry, looked up): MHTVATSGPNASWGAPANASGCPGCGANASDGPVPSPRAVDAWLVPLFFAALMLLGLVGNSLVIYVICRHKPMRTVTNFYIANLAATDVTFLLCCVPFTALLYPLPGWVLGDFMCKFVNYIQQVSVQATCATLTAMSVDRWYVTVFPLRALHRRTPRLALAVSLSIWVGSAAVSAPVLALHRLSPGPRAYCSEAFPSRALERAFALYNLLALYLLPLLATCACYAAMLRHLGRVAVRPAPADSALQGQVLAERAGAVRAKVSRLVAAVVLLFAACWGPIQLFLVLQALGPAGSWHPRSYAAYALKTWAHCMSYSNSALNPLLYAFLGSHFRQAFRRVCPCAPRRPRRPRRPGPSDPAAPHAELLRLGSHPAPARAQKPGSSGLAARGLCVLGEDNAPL
Method in brief: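 HEK293 cells stably expressing human KISS1R were loaded with calcium dye for 1 h at 37 C, then given compound; fluorescence (Ex/Em 480/540) was read kinetically for 3 min. Fifteen concentrations, triplicate.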

[5] = G protein-coupled receptor (GPCR) small molecule agonists, calcium flux assay: HEK293 wild type cell line counter screen (AID 1920065)
Method in brief: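 Wild-type HEK293 cells plated 18 h, loaded with calcium dye 1 h at 37 C, then compounds added in agonist mode (ATP as positive control). Kinetic fluorescence Ex/Em 480/540 recorded 3 min at 1 sec intervals; 15 concentrations, triplicate.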

[6] = p53 small molecule agonists, cell-based qHTS assay with human liver microsomes (AID 1963577)
Method in brief: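 Compounds act here after metabolic activation: human liver microsomes and NADPH, both at 0.5 mg/mL final, were co-added to p53RE-bla cells. Incubation ran 16 h at 37 C, followed by LiveBLAzer detection.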

[7] = p53 small molecule agonists, cell-based qHTS assay with rat liver microsomes (AID 1963578)
Method in brief: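 Read-out is beta-lactamase reporter fluorescence (LiveBLAzer, 2 h, room temperature, dark) in p53RE-bla cells treated 16 h at 37 C with compound, rat liver microsomes and NADPH, both 0.5 mg/mL final.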

[8] = p53 small molecule agonists, cell-based qHTS assay with human liver microsomes: qHTS cell viability counter screen (AID 1963579); note: nearly all actives have a fitted effect of over 45% in size
Method in brief: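 Cells carrying the p53 response-element beta-lactamase reporter are treated for 16 h at 37 C with test compounds in the presence of human liver microsomes and NADPH (both 0.5 mg/mL final); ATP-based CellTiter-Glo luminescence then reports viability.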

[9] = p53 small molecule agonists, cell-based qHTS assay with rat liver microsomes: qHTS cell viability counter screen (AID 1963580); note: nearly all actives have a fitted effect of over 45% in size
Method in brief: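 Intracellular ATP, by CellTiter-Glo luminescence, defines viability. HCT-116 p53RE-bla cells, 4,000 per well, were compound-treated in the presence of rat liver microsomes and NADPH for 16 h at 37 C.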

[10] = p53 small molecule agonists, cell-based qHTS assay: qHTS cell viability counter screen (AID 1963581); note: nearly all actives have a fitted effect of over 45% in size
Method in brief: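 p53RE-bla HCT-116 cells, compounds added 5 h after plating and incubated 16 h at 37 C. Cytotoxicity measured in the same wells as intracellular ATP by CellTiter-Glo luminescence after 30 min at room temperature.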

[11] = p53 small molecule agonists, cell-based qHTS assay (AID 1963582; active = well fitted activation curve with a large enough effect in the signal ratio in the repeat runs, not every such curve was filed as active; the % refers to the signal ratio)
Method in brief: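 p53RE-bla reporter cells, compounds added in DMSO after 5 h plating, incubated 16 h at 37 C. Beta-lactamase read via 2 h room-temperature LiveBLAzer B/G FRET substrate, fluorescence intensity.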

[12] = biological target: 5-hydroxytryptamine receptor 2A (Homo sapiens) (UniProt P28223); assay: 5-hydroxytryptamine receptor 2A (HTR2A) small molecule antagonists, cell-based qHTS assay (AID 1963586); note: nearly all actives have a fitted effect of over 45% in size
Sequence of 5-hydroxytryptamine receptor 2A (Homo sapiens) (P28223 whole entry, looked up): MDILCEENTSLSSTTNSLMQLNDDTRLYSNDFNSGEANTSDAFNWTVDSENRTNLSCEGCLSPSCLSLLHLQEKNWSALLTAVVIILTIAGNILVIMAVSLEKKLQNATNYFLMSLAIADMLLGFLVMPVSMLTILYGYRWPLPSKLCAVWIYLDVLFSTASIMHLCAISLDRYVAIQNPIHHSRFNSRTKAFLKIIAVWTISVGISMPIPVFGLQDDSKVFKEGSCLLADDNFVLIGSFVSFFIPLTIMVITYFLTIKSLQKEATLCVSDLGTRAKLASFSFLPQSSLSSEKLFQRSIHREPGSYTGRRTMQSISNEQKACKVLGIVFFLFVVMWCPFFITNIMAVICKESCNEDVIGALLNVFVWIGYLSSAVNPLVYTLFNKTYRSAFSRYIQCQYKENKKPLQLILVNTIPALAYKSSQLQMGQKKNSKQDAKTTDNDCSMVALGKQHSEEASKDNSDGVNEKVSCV
Method in brief: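 Antagonist-mode intracellular calcium assay: DOI (4 nM) added after 5 min compound pre-incubation at room temperature to dye-loaded HTR2A-CHO cells. Fluorescence followed for 3 min, sampled every second.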

[13] = biological target: 5-hydroxytryptamine receptor 2A (Homo sapiens) (UniProt P28223); assay: 5-hydroxytryptamine receptor 2A (HTR2A) small molecule agonists, cell-based qHTS assay (AID 1963587); note: nearly all actives have a fitted effect of over 30% in size
Method in brief: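 Kinetic calcium-flux fluorescence (2 min, 1 sec intervals) after compound addition in agonist mode. HTR2A-CHO cells were cultured 18 h, then dye-loaded 1 h at 37 C.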

[14] = biological target: Muscarinic acetylcholine receptor M1 (Homo sapiens) (UniProt P11229); assay: Cholinergic receptor muscarinic 1 (CHRM1) small molecule antagonists, cell-based qHTS assay (AID 1963588); note: nearly all actives have a fitted effect of over 40% in size
Sequence of Muscarinic acetylcholine receptor M1 (Homo sapiens) (P11229 whole entry, looked up): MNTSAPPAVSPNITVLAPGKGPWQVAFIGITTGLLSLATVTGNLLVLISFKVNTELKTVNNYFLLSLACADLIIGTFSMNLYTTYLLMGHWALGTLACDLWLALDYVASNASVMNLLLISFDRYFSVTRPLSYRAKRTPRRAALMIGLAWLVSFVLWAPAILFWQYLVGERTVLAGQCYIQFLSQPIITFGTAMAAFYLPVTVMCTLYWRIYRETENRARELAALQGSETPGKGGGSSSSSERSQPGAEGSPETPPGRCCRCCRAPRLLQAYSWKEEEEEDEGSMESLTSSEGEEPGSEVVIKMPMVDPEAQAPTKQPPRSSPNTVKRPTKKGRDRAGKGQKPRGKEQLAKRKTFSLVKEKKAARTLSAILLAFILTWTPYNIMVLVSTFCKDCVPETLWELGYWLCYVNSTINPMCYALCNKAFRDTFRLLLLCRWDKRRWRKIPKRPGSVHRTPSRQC
Method in brief: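 CHRM1-CHO calcium-flux assay, antagonist mode. Cells were seeded 18 h, dye-loaded 1 h at 37 C and given compound for 5 min at RT, then acetylcholine was added at 50nM. FDSS fluorescence was read 3 min; 15 concentrations, three runs.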

[15] = biological target: Muscarinic acetylcholine receptor M1 (Homo sapiens) (UniProt P11229); assay: Cholinergic receptor muscarinic 1 (CHRM1) small molecule agonists, cell-based qHTS assay (AID 1963589); note: nearly all actives have a fitted effect of over 35% in size
Method in brief: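 CHO cells stably expressing human CHRM1 were loaded with calcium dye for 1 h at 37 C, then compound was added in agonist mode. Intracellular calcium fluorescence was followed kinetically at 1 s intervals. Fifteen concentrations were tested in three independent runs.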

[16] = cAMP Responsive Elements (CRE) small molecule agonists, cell-based qHTS assay (AID 1963590)
Method in brief: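 CRE-bla HEK 293T cells, 2,000/well in DMEM with 10% dialyzed FBS and 25 mM HEPES, pre-incubated 18 h at 37 C, then exposed to compound 3 h at 37 C. Beta-lactamase reporter read with LiveBLAzer B/G FRET substrate after 2 h at room temperature.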

[17] = cAMP Responsive Elements (CRE) small molecule antagonists, cell-based qHTS assay (AID 1963591; active = well fitted inhibition curve with a large enough effect in the signal ratio in the repeat runs, not every such curve was filed as active; the % refers to the signal ratio)
Method in brief: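 CRE-bla HEK293T cells plated 18 h, then given compound plus NKH477 at 0.25 uM final for 3 h at 37C. Beta-lactamase reporter read with LiveBLAzer B/G FRET substrate after 2 h at room temperature.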

[18] = biological target: Beta-2 adrenergic receptor (Homo sapiens) (UniProt P07550); assay: Adrenergic beta2 receptor (ADRB2) small molecule antagonists, cell-based qHTS assay (AID 1963592); note: series mostly up to about 92 µM; nearly all actives have a fitted effect of over 50% in size
Sequence of Beta-2 adrenergic receptor (Homo sapiens) (P07550 whole entry, looked up): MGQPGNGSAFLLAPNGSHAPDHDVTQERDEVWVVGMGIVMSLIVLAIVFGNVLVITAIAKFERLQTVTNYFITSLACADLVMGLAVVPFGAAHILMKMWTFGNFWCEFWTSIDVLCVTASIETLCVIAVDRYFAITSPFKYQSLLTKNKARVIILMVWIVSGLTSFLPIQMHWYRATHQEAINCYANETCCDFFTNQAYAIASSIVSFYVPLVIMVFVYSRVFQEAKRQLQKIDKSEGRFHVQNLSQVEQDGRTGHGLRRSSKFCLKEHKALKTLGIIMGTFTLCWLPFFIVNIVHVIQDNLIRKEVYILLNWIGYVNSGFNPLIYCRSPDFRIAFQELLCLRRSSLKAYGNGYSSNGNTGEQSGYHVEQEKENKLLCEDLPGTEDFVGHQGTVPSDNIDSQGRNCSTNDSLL
Method in brief: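 Cells (CHO, stable ADRB2 overexpression) incubated 18-20hr at 37C; compounds added from DMSO; agonist mix (1nM isoproterenol, 100uM IBMX, 25uM Ro-20-1724) added; 0.5hr RT; d2-cAMP and anti-cAMP-cryptate added; 1hr RT; 665/615 nm read.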

[19] = biological target: D(2) dopamine receptor (Homo sapiens) (UniProt P14416); assay: Dopamine D2 receptor (DRD2) small molecule agonists, cell-based qHTS assay (AID 1963594); note: nearly all actives have a fitted effect of over 35% in size
Sequence of D(2) dopamine receptor (Homo sapiens) (P14416 whole entry, looked up): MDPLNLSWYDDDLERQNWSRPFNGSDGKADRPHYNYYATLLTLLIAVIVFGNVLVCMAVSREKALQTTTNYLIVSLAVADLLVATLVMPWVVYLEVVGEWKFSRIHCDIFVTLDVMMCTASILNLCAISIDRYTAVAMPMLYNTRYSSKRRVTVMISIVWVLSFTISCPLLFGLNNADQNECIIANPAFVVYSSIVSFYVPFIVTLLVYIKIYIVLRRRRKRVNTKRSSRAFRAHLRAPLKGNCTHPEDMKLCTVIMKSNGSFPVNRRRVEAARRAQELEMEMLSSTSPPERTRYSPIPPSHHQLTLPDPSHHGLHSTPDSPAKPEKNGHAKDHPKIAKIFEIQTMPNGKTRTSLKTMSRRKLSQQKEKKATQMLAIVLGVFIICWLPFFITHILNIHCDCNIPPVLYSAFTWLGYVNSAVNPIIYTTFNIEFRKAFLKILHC
Method in brief: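 cAMP accumulation in DRD2-HEK293 cells measured by HTRF after 1 h detection; compounds added 10 min before NKH477 (200nM […]) forskolin-analogue stimulation, 30 min at room temperature, with Ro20-1724 present at 0.1 mM final.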

[20] = biological target: D(2) dopamine receptor (Homo sapiens) (UniProt P14416); assay: Dopamine D2 receptor (DRD2) small molecule antagonists, cell-based qHTS assay (AID 1963595; active = well fitted inhibition curve with a large enough effect in the signal ratio in the repeat runs, with a control signal flat; the % refers to the signal ratio)
Method in brief: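 HEK293 cells stably expressing DRD2 were preincubated with 0.1 mM Ro20-1724, then with compound for 10 min at room temperature. Cells were stimulated with 200 nM NKH477 plus 12 nM quinpirole for 30 min, and cAMP was read by HTRF.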

Measured: Potency

C=C(C)C(=O)OCCN(C)C
inactive: all assays above

CC(C=O)Cc1ccc(C(C)C)cc1 (stereo not given)
inactive: all assays above

CCCCCC(C)N (stereo not given)
inactive: all assays above

ON=C1CCCC1
inactive: all assays above

C[C@@H](CN1CC(=O)NC(=O)C1)N1CC(=O)NC(=O)C1
inactive: all assays above

C=C1C[C@@]23CC[C@H]4[C@@](C)(CCC[C@@]4(C)C(=O)O[C@@H]4O[C@H](CO)[C@@H](O)[C@H](O)[C@H]4O)[C@@H]2CC[C@]1(O[C@@H]1O[C@H](CO)[C@@H](O)[C@H](O[C@@H]2O[C@H](CO)[C@@H](O)[C@H](O)[C@H]2O)[C@H]1O[C@@H]1O[C@H](CO)[C@@H](O)[C@H](O)[C@H]1O)C3
inactive: all assays above

CCOc1cccc(N)c1
inactive: all assays above

CC(C)(C)NCCNC(C)(C)C
inactive: all assays above

COC(=O)c1ccccc1Cl
inactive: all assays above

CC(=O)c1cnccn1
inactive: all assays above

CCCCOC(=O)C(C)CC (stereo not given)
inactive: all assays above

Cc1cc(=O)oc2cc(O[C@@H]3SC[C@@H](O)[C@H](O)[C@H]3O)ccc12
inactive: all assays above

CCc1cccc(C)c1
inactive: all assays above

CC(=O)CCc1ccc(O)cc1
inactive: all assays above
